Compound activity: PubChem, National Center for Advancing Translational Sciences (NCATS)
ATXN2 expr inh: Primary qHTS for Inhibitors of ATXN expression; Potency, µM (doses to about 57 µM), actives largely listed as inhibitors; HEK-293 ATXN2-luciferase reporter, luminescence, 24 h; 0.72% of 360,000 active; AID 1745845, 2022; note: nearly all actives have a fitted effect of over 55% in size
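ATXN2-luciferase reporter cells (luciferase flanked by upstream and downstream ATXN2 gene portions) were treated 24 h at 37 °C with compounds at up to 57 uM. SteadyGlo luminescence gave expression; GF-AFC fluorescence gave viability.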
TDP1 cell noCPT: qHTS for Inhibitors of human tyrosyl-DNA phosphodiesterase 1 (TDP1): qHTS in cells in absence of CPT. DT40 Tdp1-/- hTDP1 cells, no CPT, ATP luminescence, 48 h. Potency, µM (highest dose often 46.2 µM), hits mostly inhibitors. 15% of 420,000 active. AID 686978, 2013; note: nearly all actives have a fitted effect of over 55% in size
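DT40 Tdp1-/-;hTDP1 cells, no CPT (DMSO vehicle only), 400 cells/well; compounds pin-transferred; ≥48 hr, 37 °C; CellTiter-Glo 30 min RT dark, luminescence read.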
TGFb SMAD3 inh: qHTS for Inhibitors of TGF-b; Potency, µM (top dose mostly 46.1 µM), actives largely listed as inhibitors; 1.2% of 410,000 active; AID 588855, 2011; HepG2 CAGA-GFP TGF-b/SMAD3 reporter, GFP fluorescence, 18 h; TGF-beta stimulated, 500 pg/mL final; note: nearly all actives have a fitted effect of over 65% in size
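Using HEPG2 CAGA-GFP reporter cells at 1000 cells/well, we pinned test compounds, stimulated with recombinant TGF-beta (500 pg/mL final) and measured total well GFP after 18 h.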
HepG2 tox: qHTS for Inhibitors of TGF-b: Cytotox Counterscreen; HepG2 CAGA-GFP viability, ATP luminescence, 18 h; Potency, µM (doses to about 46.1 µM), actives largely listed as cytotoxic; 0.76% of 410,000 active; AID 588856, 2011
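HepG2 CAGA-GFP cells (1000/well, DMEM with 1% FBS) received compound, then TGF-beta at 500 pg/mL final, and were incubated 18 hours at 37 degrees C. Viability was read by CellTiter-Glo luminescence. Media-only wells were set as complete cell-killing and DMSO as no toxicity.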
TDP1 cell CPT: qHTS for Inhibitors of human tyrosyl-DNA phosphodiesterase 1 (TDP1): qHTS in cells in presence of CPT; chicken DT40 Tdp1-/-;hTDP1 cells + 20 nM CPT, ATP luminescence, 48 h; Potency, µM (series often up to 46.2 µM), actives largely listed as inhibitors; 12% of 420,000 active; AID 686979, 2013; note: nearly all actives have a fitted effect of over 55% in size
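Cell growth measured by CellTiter-Glo luminescence after a minimum 48 h, 37 C compound exposure with 20 nM CPT in Tdp1-knockout DT40 cells stably expressing hTDP1, seeded 400/well; qHTS titration format.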
ATXN viability: Viability Counterscreen for Primary qHTS for Inhibitors of ATXN expression; S2 cells (HEK-293 line with an ATXN2-luciferase reporter) viability, CellTiter-Fluor protease fluorescence, 24 h; Potency, µM (doses to about 56.7 µM), hits mostly cytotoxic; 0.49% of 400,000 active; note: nearly all actives have a fitted effect of over 40% in size
Large screens that a line does not name were inactive. Rows were chosen to be rich in hits. Some 17% of all compounds tested hit in one or more screens of this group. Calls come from the whole dose curve; as a rule, active = well fitted curve in the direction sought with a large enough effect; inconclusive = small, poorly fitted or top-dose-only effect, or another doubt; inactive = no such curve, though single readings can be large; an effect the other way counts as inactive or inconclusive.

COc1ccc(OC)c(NC(=O)CN2CCCN(Cc3ccccc3Cl)S2(=O)=O)c1	TDP1 cell noCPT 23.1µM, TGFb SMAD3 inh inconclusive, TDP1 cell CPT inconclusive (no result: ATXN2 expr inh, ATXN viability)
COc1ccc(-c2cn(Cc3ccc(C(=O)NCc4ccc(C)cc4)cc3)c(C(C)N)n2)cc1 (stereo unspecified)	TDP1 cell noCPT inconclusive, TGFb SMAD3 inh inconclusive, TDP1 cell CPT inconclusive, ATXN viability inconclusive
CCc1nn(CC(=O)NCCOC)c(=O)c2cc3cc(F)ccc3n12	none
Cc1cccc(-n2ncc(C(=O)N3CCN(C(=O)c4ccco4)CC3)c2C2CCN(C(=O)OC(C)(C)C)CC2)c1	TDP1 cell noCPT inconclusive, TDP1 cell CPT inconclusive (no result: ATXN2 expr inh, ATXN viability)
FC(F)(F)COc1nc(OCC(F)(F)F)nc(N2CCN(c3ccccc3)CC2)n1	TDP1 cell noCPT inconclusive
COc1ccc(Nc2cc(C)c3cc(NC(=O)c4cc(OC)cc(OC)c4)ccc3n2)cc1	ATXN2 expr inh inconclusive, TDP1 cell noCPT 7.3µM, TGFb SMAD3 inh inconclusive, TDP1 cell CPT 9.2µM (no result: ATXN viability)
Nc1c(C(=O)NC2CCCC2)c2nc3ccccc3nc2n1N	TDP1 cell noCPT 23µM, TDP1 cell CPT inconclusive
Clc1ccc(OCc2nn3c(C4CCCCC4)nnc3s2)cc1	TDP1 cell noCPT 20.6µM, TDP1 cell CPT 20.6µM
CN(C)c1ccc(-c2csc(C(O)c3cccc(Cl)c3)n2)cc1 (stereo unspecified)	TDP1 cell noCPT 21µM, TDP1 cell CPT 21µM
COC(=O)C1CCN(C(=O)COC(=O)c2cc(-c3cccs3)nn2-c2ccccc2)CC1	none
COc1cccc(CNC(=O)Cn2c(=O)cc(C(F)(F)F)c3c(C)nn(C)c32)c1OC	TDP1 cell CPT inconclusive
COc1ccc(C2=NOC(COc3ccc4c(C)cc(=O)oc4c3)C2)c(OC)c1 (stereo unspecified)	TDP1 cell noCPT 5.2µM, TGFb SMAD3 inh inconclusive, TDP1 cell CPT 4.1µM, ATXN viability inconclusive
CC(=O)c1ccc(OCCCC(=O)OCC(=O)Nc2ccc3[nH]c(=O)[nH]c3c2)cc1	none
CC1(C(=O)Nc2ccc(Cl)c(Cl)c2)CCN1Cc1ccccc1OC(F)F (stereo unspecified)	TDP1 cell noCPT 12µM, TDP1 cell CPT 16µM, ATXN viability inconclusive
COc1ccc(C)cc1S(=O)(=O)N(CC(=O)Nc1cccc([N+](=O)[O-])c1)c1ccccc1	TDP1 cell noCPT 21µM, TGFb SMAD3 inh inconclusive, TDP1 cell CPT 15µM
O=C(Nc1cccc2ccccc12)N(c1ccccc1)c1ccccc1	TDP1 cell noCPT 20.6µM, TGFb SMAD3 inh inconclusive, TDP1 cell CPT 20.6µM
CC(C)N1CCc2c(sc(NC(=O)c3ccc(S(=O)(=O)N(C)CC4CCCO4)cc3)c2C(N)=O)C1 (stereo unspecified)	ATXN viability inconclusive
COc1ccc(-c2noc(N3CCC(C(=O)N(C)c4cc(Cl)ccc4OC)CC3)n2)cc1	ATXN2 expr inh inconclusive, TDP1 cell noCPT inconclusive, TGFb SMAD3 inh inconclusive, TDP1 cell CPT 16.4µM, ATXN viability inconclusive
O=C(NN=C1CCC(=NNC(=O)c2ccccn2)CC1)c1ccccn1	none
COC(=O)COc1ccc2c(c1)O/C(=C\c1cccc([N+](=O)[O-])c1)C2=O	TDP1 cell noCPT 13µM, TDP1 cell CPT 18.4µM (no result: ATXN2 expr inh)
CC(OC(=O)/C=C/c1ccco1)C(=O)Nc1cccc([N+](=O)[O-])c1 (stereo unspecified)	TDP1 cell noCPT 18µM, TDP1 cell CPT 18µM
C=CCNc1nc(NC2CCN(C)CC2)c2cc(OC)c(OC)cc2n1	TDP1 cell noCPT inconclusive, TGFb SMAD3 inh inconclusive, TDP1 cell CPT 13µM (no result: ATXN2 expr inh, ATXN viability)
O=C(CCN1C(=O)/C(=C/c2ccccc2Cl)SC1=S)NC1CCCC1	TDP1 cell noCPT 9.2µM, TDP1 cell CPT 8.2µM
CN(CCO)C(=O)CCC(=O)Nc1ccc(S(N)(=O)=O)cc1	ATXN viability inconclusive
C=C1C(=O)OCC2C(C(=O)O)=CC3C(C)C(C)=CC123 (stereo unspecified)	TDP1 cell noCPT 18.4µM, TGFb SMAD3 inh inconclusive, TDP1 cell CPT 18.4µM, ATXN viability inconclusive (no result: ATXN2 expr inh)
COc1cccc(OCC(O)CN2CCN(C)CC2)c1 (stereo unspecified)	none
COc1ccccc1C(CNC(=O)c1cccc(S(=O)(=O)N2c3ccccc3CC2C)c1)N(C)C (stereo unspecified)	TDP1 cell noCPT 14.6µM, TGFb SMAD3 inh inconclusive, TDP1 cell CPT inconclusive
O=c1[nH]c2ccccc2cc1-c1noc(-c2cccnc2)n1	TDP1 cell noCPT inconclusive
Cc1ccc(NC(=O)/C=C\C(=O)N(c2ccc(C(C)C)cc2)C(C(=O)NCc2ccco2)c2ccc(F)cc2)cc1 (stereo unspecified)	TDP1 cell noCPT 18µM, TGFb SMAD3 inh 6.3µM, TDP1 cell CPT 15µM (no result: ATXN2 expr inh, ATXN viability)
COc1cccc(CN(C)C(=O)c2cc(-c3cccs3)nc3ccccc23)c1	TDP1 cell noCPT 18µM, TDP1 cell CPT 21µM
Cc1ccc(C)c(Cn2c(=O)n(Cc3ccccc3)c(=O)c3c2c2cc(C)ccc2n3C)c1	none
COc1cc(C[C@@H](CO)[C@H](CO)Cc2ccc(O)c(OC)c2)ccc1O	none (no result: TDP1 cell noCPT, TGFb SMAD3 inh, HepG2 tox, TDP1 cell CPT, ATXN viability)
Cc1ccc(-n2c3nc(=O)[nH]c(=O)c-3cc3c(C)nn(-c4ccccc4)c32)cc1Cl	none
COc1ccc(S[C@@H](CCN2CC[C@H](O)CCC2=O)c2ccccc2)cc1	TDP1 cell noCPT inconclusive, TGFb SMAD3 inh inconclusive, TDP1 cell CPT inconclusive, ATXN viability inconclusive
C=C1C(=O)[C@@]23C(CC[C@@H]1[C@H]2O)[C@@]12CO[C@]3(O)[C@@H](O)[C@@H]1C(C)(C)CC[C@@H]2O (stereo partly specified)	ATXN2 expr inh 9.7µM (no result: TDP1 cell noCPT, TGFb SMAD3 inh, HepG2 tox, TDP1 cell CPT, ATXN viability)
Cc1cccc(C(C)C)c1NS(=O)(=O)c1cn(C)nc1C	none
O=C(Oc1ccc(Cl)cc1)N1CCCCC1	TGFb SMAD3 inh inconclusive
COc1ccc(OC)c(N(CC(=O)Nc2cccnc2)S(=O)(=O)c2ccc(C)cc2)c1	TDP1 cell noCPT inconclusive, TDP1 cell CPT 16µM
Cc1ccc([N+](=O)[O-])cc1NC(=O)CN(c1ccccc1)S(=O)(=O)N(C)C	TGFb SMAD3 inh inconclusive
